Experiment [1] can be described thus: ATG_ISRE_CIS: Attagene CIS-FACTORIAL HepG2 Assay for human Interferon Regulatory Factor 1 (IRF1) binding to an Interferon-Stimulated Response Element (ISRE) (AID 2282948). The following applies: HepG2 ISRE cis-reporter (Attagene), mRNA transcription readout; actives raise or lower the signal. The essentials: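 Quantitation relies on labelled RT-PCR fragments separated by capillary electrophoresis. Human HepG2 cells bearing cis-promoter reporter constructs were treated 24 h; DMSO served as baseline for bidirectional fitting.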

A short description of experiment [2]: ATG_M_32_CIS: Attagene CIS-FACTORIAL HepG2 Assay for M32 Transcription Factor (Internal Marker) (AID 2282949).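 Note: background control marker of the multiplexed CIS panel rather than a real target.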 The following applies: HepG2 Attagene cis-factorial M32 reporter, mRNA; actives raise or lower the signal. An outline of the steps: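 Internal background marker read-out: RT-PCR/capillary electrophoresis fluorescence of reporter transcripts from transiently transfected HepG2 cells after 24 h chemical exposure. Activity fitted bidirectionally relative to DMSO negative control.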

Experiment [3] is described as follows: ATG_M_06_CIS: Attagene CIS-FACTORIAL HepG2 Assay for M06 Transcription Factor (Internal Marker) (AID 2282950). The settings on record: HepG2 Attagene CIS-FACTORIAL M06 internal marker reporter; actives raise or lower the signal. The essentials:
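Measured 24 h post-dosing in transiently transfected HepG2 cells, this internal-marker endpoint reports reporter mRNA via RT-PCR with fluorescent primer extension and capillary electrophoresis. DMSO served as negative control and baseline for bidirectional fitting.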

Experiment [4] has as its target Hypoxia-inducible factor 1-alpha (Homo sapiens) (UniProt Q16665). As to the kind of experiment: ATG_HIF1a_CIS: Attagene CIS-FACTORIAL HepG2 Assay for human Hypoxia Inducible Factor 1 (HIF1A) (AID 2282951). The settings on record: HepG2 Attagene cis-factorial HIF1a reporter transcription; actives raise or lower the signal. An outline of the steps:
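After 24 h chemical exposure of reporter-transfected HepG2 cells, reporter cDNA was PCR-amplified, labelled by 6-FAM primer extension (2 min 95 C, 20 s 68 C, 10 min 72 C), HpaI-cut (2 h, 37 C) and analysed by CE.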

The target of experiment [5] is Hepatocyte nuclear factor 6 (Homo sapiens) (UniProt Q9UBC0). As to the kind of experiment: ATG_HNF6_CIS: Attagene CIS-FACTORIAL HepG2 Assay for human Hepatocyte Nuclear Factor 6 (HNF6) (AID 2282952). The following applies: HepG2 Attagene cis-factorial HNF6 reporter transcription; actives raise or lower the signal. An outline of the steps: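 Transiently transfected HepG2 cells expressing cis-regulated reporter transcription units were exposed to chemical for 24 h in a 24-well format. Reporter transcript abundance was determined by fluorescence capillary electrophoresis.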

Experiment [6] has as its target Heat shock factor protein 1 (Homo sapiens) (UniProt Q00613). As to the kind of experiment: ATG_HSE_CIS: Attagene CIS-FACTORIAL HepG2 Assay for human Heat Shock Transcription Factor 1 (HSE) (AID 2282953). The following applies: HepG2 HSE cis-reporter, Attagene RNA transcription; actives raise or lower the signal. The essentials: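 Reporter mRNA induction in HepG2 is measured 24 h after dosing, using transiently transfected multiplexed cis-regulated reporter units. Signal comes from capillary electrophoresis of labelled RT-PCR products, with DMSO as negative control.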

Experiment [7] can be described thus: ATG_MRE_CIS: Attagene CIS-FACTORIAL HepG2 Assay for human Metal Responsive Element (MRE) (AID 2282954). The following applies: HepG2 MRE cis-reporter transcription, Attagene multiplex; actives raise or lower the signal. An outline of the steps: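 After a 24 h chemical exposure, transiently transfected HepG2 cells yield RNA whose reporter sequences are amplified, FAM-labelled and sized by capillary electrophoresis. Curves are fitted bidirectionally relative to DMSO.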

The target of experiment [8] is Paired box protein Pax-6 (Homo sapiens) (UniProt P26367). As to the kind of experiment: ATG_Pax6_CIS: Attagene CIS-FACTORIAL HepG2 Assay for human Paired Box 6 (PAX6) (AID 2282956). The settings on record: HepG2 CIS-FACTORIAL PAX6 reporter transcription, RNA readout; actives raise or lower the signal. An outline of the steps:
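After twenty-four hours of chemical exposure, transfected HepG2 cells are harvested for RNA. Cis-promoter reporter transcripts are amplified, fluorescently labelled and sized by capillary electrophoresis, with gain and loss of signal scored against DMSO.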

Experiment [9] can be described thus: ATG_PBREM_CIS: Attagene CIS-FACTORIAL HepG2 Assay for human Phenobarbital-responsive Enhancer Module (PBREM) (AID 2282955). The following applies: HepG2 PBREM cis-reporter, Attagene multiplexed transcription; actives raise or lower the signal. The essentials:
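Measures endogenous factor action on a phenobarbital-responsive enhancer module. HepG2 transiently carrying cis reporters, 24 h treatment, mRNA read-out by RT-PCR plus capillary electrophoresis.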

Active and inactive are the calls of the source. Rule for the calls: active = hit-call score of the fitted dose curve at least 0.9, where 1 is the maximum; inactive = score below 0.9.

Chain of Hypoxia-inducible factor 1-alpha (Homo sapiens) (Q16665 whole entry, looked up): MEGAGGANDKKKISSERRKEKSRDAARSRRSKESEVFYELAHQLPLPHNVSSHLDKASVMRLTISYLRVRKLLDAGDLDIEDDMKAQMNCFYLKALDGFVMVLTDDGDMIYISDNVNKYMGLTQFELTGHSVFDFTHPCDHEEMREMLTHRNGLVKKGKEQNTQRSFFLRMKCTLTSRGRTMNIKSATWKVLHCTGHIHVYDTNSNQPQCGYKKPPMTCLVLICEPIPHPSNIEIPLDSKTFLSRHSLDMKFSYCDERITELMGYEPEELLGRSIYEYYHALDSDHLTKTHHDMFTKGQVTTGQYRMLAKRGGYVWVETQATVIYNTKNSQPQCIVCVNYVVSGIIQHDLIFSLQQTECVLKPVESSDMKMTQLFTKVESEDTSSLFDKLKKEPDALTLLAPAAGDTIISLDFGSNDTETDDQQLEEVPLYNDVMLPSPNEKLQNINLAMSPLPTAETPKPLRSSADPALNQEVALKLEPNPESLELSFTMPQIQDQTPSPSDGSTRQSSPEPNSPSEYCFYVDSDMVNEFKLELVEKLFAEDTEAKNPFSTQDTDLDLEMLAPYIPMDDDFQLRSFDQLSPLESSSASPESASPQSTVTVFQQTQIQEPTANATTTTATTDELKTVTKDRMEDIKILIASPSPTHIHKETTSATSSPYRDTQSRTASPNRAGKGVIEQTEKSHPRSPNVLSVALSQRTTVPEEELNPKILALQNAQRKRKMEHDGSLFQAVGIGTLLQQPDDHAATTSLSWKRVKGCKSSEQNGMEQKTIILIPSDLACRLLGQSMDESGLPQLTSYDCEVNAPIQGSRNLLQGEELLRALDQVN
Chain of Hepatocyte nuclear factor 6 (Homo sapiens) (Q9UBC0 whole entry, looked up): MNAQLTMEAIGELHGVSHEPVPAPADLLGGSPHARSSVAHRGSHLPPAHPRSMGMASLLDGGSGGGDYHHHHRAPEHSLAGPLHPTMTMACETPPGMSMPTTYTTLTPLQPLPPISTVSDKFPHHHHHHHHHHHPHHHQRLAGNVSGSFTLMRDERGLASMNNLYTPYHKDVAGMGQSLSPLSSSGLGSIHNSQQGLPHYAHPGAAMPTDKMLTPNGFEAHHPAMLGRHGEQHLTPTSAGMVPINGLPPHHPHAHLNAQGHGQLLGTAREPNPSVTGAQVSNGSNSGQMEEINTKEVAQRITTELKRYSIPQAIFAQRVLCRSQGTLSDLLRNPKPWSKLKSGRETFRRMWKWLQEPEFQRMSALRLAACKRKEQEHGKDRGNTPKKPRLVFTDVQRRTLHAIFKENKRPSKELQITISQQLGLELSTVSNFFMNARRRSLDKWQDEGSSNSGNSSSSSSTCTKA
Chain of Heat shock factor protein 1 (Homo sapiens) (Q00613 whole entry, looked up): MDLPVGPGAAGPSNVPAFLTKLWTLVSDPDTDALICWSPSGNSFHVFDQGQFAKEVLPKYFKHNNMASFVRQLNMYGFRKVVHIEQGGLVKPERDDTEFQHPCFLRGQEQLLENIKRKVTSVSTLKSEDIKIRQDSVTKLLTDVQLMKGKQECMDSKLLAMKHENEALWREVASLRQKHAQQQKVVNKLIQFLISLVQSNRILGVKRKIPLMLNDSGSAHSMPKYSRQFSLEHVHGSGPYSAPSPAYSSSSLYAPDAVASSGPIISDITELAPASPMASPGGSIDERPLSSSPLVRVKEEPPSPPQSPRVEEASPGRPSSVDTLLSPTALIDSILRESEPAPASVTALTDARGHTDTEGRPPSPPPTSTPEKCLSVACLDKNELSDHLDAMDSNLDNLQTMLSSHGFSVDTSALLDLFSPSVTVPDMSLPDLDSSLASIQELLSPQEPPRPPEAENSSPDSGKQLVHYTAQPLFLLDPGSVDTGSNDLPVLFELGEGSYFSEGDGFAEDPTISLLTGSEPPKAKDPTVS
Chain of Paired box protein Pax-6 (Homo sapiens) (P26367 whole entry, looked up): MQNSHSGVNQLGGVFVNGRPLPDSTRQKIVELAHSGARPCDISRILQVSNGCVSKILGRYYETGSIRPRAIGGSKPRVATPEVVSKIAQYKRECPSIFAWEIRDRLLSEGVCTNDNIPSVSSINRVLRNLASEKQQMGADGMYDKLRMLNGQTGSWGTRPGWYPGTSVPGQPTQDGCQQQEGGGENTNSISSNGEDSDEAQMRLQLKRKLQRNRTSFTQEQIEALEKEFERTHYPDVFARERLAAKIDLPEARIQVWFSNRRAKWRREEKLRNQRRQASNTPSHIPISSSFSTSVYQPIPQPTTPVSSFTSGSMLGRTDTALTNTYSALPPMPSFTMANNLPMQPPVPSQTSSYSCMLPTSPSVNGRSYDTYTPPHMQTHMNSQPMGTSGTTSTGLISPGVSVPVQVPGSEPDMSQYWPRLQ

With `NCCN`, the compound was classed as inactive in [1], in [2], in [3], in [4], in experiment [5] and in [6]. In addition, the call in experiment [7] and in [8] was inactive.
As for `O=c1cc(-c2ccccc2)oc2ccc3ccccc3c12`, the outcome in [1], in [2], in [3], in [4], in [5] and in [6] was inactive. The outcome in experiment [7], in experiment [9] and in experiment [8] was inactive.
With `CCCCC(CC)C(=O)O` (centres undefined), the compound was called inactive in [1], in experiment [2], in [3], in experiment [4], in [5] and in experiment [6]. Further, the compound was classed as inactive in experiment [7] and in experiment [8].
Usually AC50 stands for the midpoint of the concentration-response curve, whichever way the signal moves. Take `CCCCCc1ccc(O)cc1`: the compound was classed as inactive in [1], in [2], in experiment [3], in experiment [4], in experiment [5] and in [7]. The result in [8] was inactive. The AC50 in experiment [6] was 33.4 µM (active).
Regarding `CCCCCCCC(OC)OC`, the compound was classed as inactive in experiment [1], in experiment [2], in experiment [3], in experiment [4], in [5] and in experiment [6]. Further, the compound was called inactive in [7], in experiment [9] and in [8].
On to `CCCCCCCCCCCCCCCCCC[N+](C)(C)Cc1ccccc1`, for which the AC50 in experiment [1] was 12.8 µM (active); in experiment [5] it was 10.1 µM (active); in experiment [7], 7.27 µM (active). The call in [2], in experiment [3], in experiment [4], in experiment [6] and in [8] was inactive.
With `CN(Cc1cnc2nc(N)nc(N)c2n1)c1ccc(C(=O)N[C@@H](CCC(=O)O)C(=O)O)cc1`, the result in experiment [1], in experiment [2], in experiment [3], in experiment [5], in experiment [6] and in [7] was inactive. Moreover, the result in experiment [9] and in experiment [8] was inactive.
As for `O=C1NS(=O)(=O)c2ccccc21`, the outcome in experiment [1], in experiment [2], in experiment [3], in [4], in experiment [5] and in [8] was inactive.
Turning to `Cc1cc(=O)oc2cc(O)ccc12`, the result in [1], in experiment [2], in experiment [3], in [5], in experiment [6] and in [8] was inactive.
Consider `CC(C)[C@@H]1CC[C@@H](C)C[C@H]1O`, for which the compound was classed as inactive in experiment [1], in experiment [2], in experiment [3], in [4], in experiment [5] and in [7]. In experiment [8], the result was inactive.
Take `Cc1ccc(S(=O)(=O)O)cc1`: the compound was called inactive in [1], in experiment [2], in experiment [3], in [5], in experiment [7] and in experiment [8].
As to `Oc1cccc2c(O)cccc12`, the compound was called inactive in experiment [1], in [2], in experiment [3], in experiment [4], in experiment [5] and in [6]. The compound was classed as inactive in experiment [8].
`O=C(c1ccccc1)c1ccccc1`: the call in experiment [1], in [2], in experiment [3], in experiment [6], in [7] and in experiment [8] was inactive.
With `CS(=O)(=O)c1ccc([C@@H](CC2CCCC2)C(=O)Nc2cnccn2)cc1Cl`, the half-maximal activity concentration (AC50) in experiment [1] was 30.2 µM (active); in [6] it was 150 µM (active); in experiment [7] it was 113 µM (active); in experiment [8] it was 73.9 µM (active). Further, the compound was classed as inactive in [2], in experiment [3] and in experiment [9].
`N=C(N)c1ccc(OCCCCCOc2ccc(C(=N)N)cc2)cc1`: the AC50 was 57.9 µM (active) in [1], 113 µM (active) in experiment [4], 65.2 µM (active) in experiment [7] and 101 µM (active) in experiment [8]. For the same compound, the compound was called inactive in experiment [2], in [3], in experiment [5] and in experiment [6].
As to `COCN(COC)c1nc(N(COC)COC)nc(N(COC)COC)n1`, the result in [1], in experiment [2], in [3], in experiment [4], in experiment [5] and in experiment [6] was inactive. Moreover, the outcome in experiment [7], in experiment [9] and in experiment [8] was inactive.
As to `c1ccc(CNc2ncnc3c2ncn3C2CCCCO2)cc1` (centres undefined), the compound was classed as inactive in [1], in experiment [2], in [3], in experiment [4], in experiment [5] and in experiment [6]. Moreover, the concentration at half-maximal activity (AC50) in experiment [9] was 23.3 µM (active).
For the compound `CCOC(=O)c1nc(C(Cl)(Cl)Cl)n(-c2ccc(Cl)cc2Cl)n1`, the half-maximal activity concentration (AC50) in [1] was 53.2 µM (active); in experiment [2] it was 63.9 µM (active); in [5] it was 160 µM (active); in experiment [6], 65.8 µM (active); in experiment [9] it was 100 µM (active). The compound was called inactive in experiment [3] and in experiment [8].

These data come from PubChem BioAssay (EPA / NIEHS).
